Our source for the z-score and composite z-score values is PubChem BioAssay.

Assay [1] in a line: HepG2 liver cancer cell viability effects, profiling panel, resazurin fluorescence, 24 h, PK04 Diversity Set (AID 1172). The settings on record: higher = more signal. On the technique in general: Alamar Blue is a resazurin reagent that responds to reducing activity.
A short description of assay [2]: basal S. cerevisiae growth modulation, no modifier, primary screen, OD600, strain BY4716, 24 h, basal condition (AID 1173). The settings on record: OD600, 24 h, higher = more signal, called active from +8 up or from −8 down.
A short description of assay [3]: MM1S myeloma cell viability, profiling panel, resazurin fluorescence, basal, 24 h, PK04 Diversity Set (AID 1174).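 Also: MM1S multiple myeloma cell line.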 The conditions noted are these: higher = more signal, called active from +8 up or from −8 down.
Assay [4] deals with Dihydroorotate dehydrogenase (quinone), mitochondrial (Plasmodium falciparum (isolate 3D7)) (UniProt Q08210). Briefly: PfDHODH enzyme inhibitors, primary screen, biochemical, C-terminal His tag, absorbance 600 nm (AID 1175).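 Also: recombinant parasite enzyme with a five histidine tag at its C terminus.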 The conditions noted are these: DCIP absorbance 600 nm, higher = more signal, called active from +8 up or from −8 down.
Assay [5] in a line: S. cerevisiae RM11-1a growth modifiers, primary screen, strain RM11-1a, OD600, basal, 24 h (AID 1177).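 Also: cultures grown under basal conditions with no added stressor.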 The settings on record: OD600, 24 h, higher = more signal, called active from +8 up or from −8 down.
The nature of assay [6]: E. coli acrAB mutant growth effects, primary screen, E. coli filamentation inducers, strain DRC39, OD650, 24 h (AID 1178).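 Also: growth measured as culture turbidity by optical density at 650 nm.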 The settings on record: higher = more signal, called active from +8 up or from −8 down.
The nature of assay [7]: E. coli acrAB mutant growth effects, primary screen, E. coli filamentation inducers, strain DRC39, OD650, 48 h (AID 1179).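 Also: screen aims at cell division blockers that make cells filament.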 The settings on record: E. coli DRC39 delta-acrAB growth, higher = more signal, called active from +8 up or from −8 down.
Assay [8] in a line: RPMI8226 myeloma cell viability, profiling panel, resazurin fluorescence, basal, 24 h, PK04 Diversity Set (AID 1180).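 Also: RPMI8826 multiple myeloma cell line at 5000 cells per well.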 The settings on record: higher = more signal.
Assay [9] deals with E3 ubiquitin-protein ligase XIAP (Homo sapiens) (UniProt P98170). Briefly: XIAP binders, primary screen, biophysical, small-molecule microarray, fluorescence 635 nm (AID 1181).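 Also: score merges 667 nm emission and signal to noise over triplicate slides.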 The conditions noted are these: small-molecule microarray binding, higher = more signal.
For assay [10], the system named is XIP peptide (Xip251-270) binding. Briefly: small-molecule binders of XIP peptide, primary screen, biochemical, small-molecule microarray, fluorescence 635/667 nm, 0.1 µg/mL protein (AID 1182). The settings on record: fluorescent protein binding, 635 nm, higher = more signal, called active from +8 up or from −8 down.
Assay [11] concerns XIP peptide (Xip251-270). Briefly: small-molecule binders of XIP peptide, primary screen, biochemical, small-molecule microarray, fluorescence 635/667 nm, 0.5 µg/mL protein (AID 1183). The conditions noted are these: small-molecule microarray binding, fluorescence 635 nm; higher = more signal.
A short description of assay [12]: Plasmodium falciparum growth inhibition, primary screen, strain 3D7, DAPI fluorescence, 100 nL (AID 1184).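 Also: parasites grown inside human red blood cells in medium with human serum.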 The conditions noted are these: P. falciparum 3D7 growth, 3 d, higher = more signal.
The target of assay [13] is Homeobox protein Hox-A13 (Mus musculus) (UniProt Q62424). Briefly: inhibitors of HoxA13-DNA binding, primary screen, biochemical, fluorescence polarization, labeled oligonucleotide (AID 1185). The settings on record: 15 min, higher = more signal, called active from +8 up or from −8 down. A general note: In fluorescence polarisation assays a small probe gives low polarisation when free and higher when bound to something large.

Assay [14] is described as follows: inhibitors of hydroxyurea-induced Chk1 phosphorylation, primary screen, imaging, HeLa, phospho-Chk1 antibody, percent positive cells (AID 1186). The conditions noted are these: hydroxyurea-induced phospho-Chk1 immunofluorescence imaging, higher = more signal.
Assay [15] can be described thus: inhibitors of hydroxyurea-induced Chk1 phosphorylation, primary screen, imaging, HeLa, phospho-Chk1 nuclear intensity (AID 1187). The settings on record: hydroxyurea-induced phospho-Chk1 immunofluorescence imaging, higher = more signal.

Active and inactive are the calls of the source. Unless noted, no rule for the calls is given here.

Chain of Homeobox protein Hox-A13 (Mus musculus) (Q62424 whole entry, looked up): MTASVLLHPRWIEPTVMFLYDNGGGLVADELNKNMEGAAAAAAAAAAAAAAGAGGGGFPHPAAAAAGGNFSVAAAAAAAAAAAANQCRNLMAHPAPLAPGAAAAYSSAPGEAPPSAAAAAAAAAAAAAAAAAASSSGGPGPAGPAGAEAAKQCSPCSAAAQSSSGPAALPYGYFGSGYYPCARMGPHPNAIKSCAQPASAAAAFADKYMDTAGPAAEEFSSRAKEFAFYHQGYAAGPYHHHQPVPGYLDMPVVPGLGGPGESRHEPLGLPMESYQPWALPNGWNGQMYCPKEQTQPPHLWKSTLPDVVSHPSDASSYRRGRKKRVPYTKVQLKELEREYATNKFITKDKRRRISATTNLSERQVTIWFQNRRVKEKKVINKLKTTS
Chain of Dihydroorotate dehydrogenase (quinone), mitochondrial (Plasmodium falciparum (isolate 3D7)) (Q08210 whole entry, looked up): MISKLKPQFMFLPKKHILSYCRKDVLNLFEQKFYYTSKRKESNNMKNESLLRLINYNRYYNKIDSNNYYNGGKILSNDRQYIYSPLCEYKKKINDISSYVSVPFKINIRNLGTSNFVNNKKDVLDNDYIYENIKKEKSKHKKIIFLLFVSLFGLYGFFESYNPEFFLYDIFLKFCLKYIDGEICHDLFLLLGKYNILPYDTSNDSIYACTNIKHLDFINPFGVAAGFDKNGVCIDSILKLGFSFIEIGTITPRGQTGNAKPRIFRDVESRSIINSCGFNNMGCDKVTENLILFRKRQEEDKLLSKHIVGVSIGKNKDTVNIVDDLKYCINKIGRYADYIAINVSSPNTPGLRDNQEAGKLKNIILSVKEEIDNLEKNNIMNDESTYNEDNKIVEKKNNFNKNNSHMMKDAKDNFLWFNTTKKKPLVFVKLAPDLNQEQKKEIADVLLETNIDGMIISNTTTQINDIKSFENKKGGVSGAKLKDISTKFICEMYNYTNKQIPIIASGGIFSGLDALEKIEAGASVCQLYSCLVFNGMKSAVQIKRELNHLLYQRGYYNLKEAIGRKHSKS
Chain of E3 ubiquitin-protein ligase XIAP (Homo sapiens) (P98170 whole entry, looked up): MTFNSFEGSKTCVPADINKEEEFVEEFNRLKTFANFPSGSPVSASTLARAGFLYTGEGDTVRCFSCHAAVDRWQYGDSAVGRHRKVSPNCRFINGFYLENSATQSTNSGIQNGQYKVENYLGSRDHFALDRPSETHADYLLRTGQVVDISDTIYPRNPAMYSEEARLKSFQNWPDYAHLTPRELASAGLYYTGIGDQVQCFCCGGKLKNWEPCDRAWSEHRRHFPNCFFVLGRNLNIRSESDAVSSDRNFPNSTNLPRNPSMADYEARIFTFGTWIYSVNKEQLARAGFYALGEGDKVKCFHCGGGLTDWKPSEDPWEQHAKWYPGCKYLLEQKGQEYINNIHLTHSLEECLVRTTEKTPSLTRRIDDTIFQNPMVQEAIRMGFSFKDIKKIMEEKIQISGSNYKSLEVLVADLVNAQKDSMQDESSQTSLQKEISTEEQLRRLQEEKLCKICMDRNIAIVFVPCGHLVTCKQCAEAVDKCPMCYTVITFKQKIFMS

As to `CCCC/C=C/[C@H]([C@@H](O)Cc1ccccc1)N(CC#Cc1ccccc1)Cc1ccccc1Br`, the z-score was 1.65 in [1]; -1.44 (inactive) in assay [2]; 0.579 (inactive) in [3]; 0.994 (inactive) in assay [5]; 2.75 (inactive) in [6]; 1.19 (inactive) in assay [7]. For the same molecule, the z-score in assay [8] is 0.788; in [12], -0.972; in assay [13], 0.453 (inactive); in assay [14], -0.138 (inactive); in assay [15] it was -0.0836 (inactive). Besides, the composite z-score is 0.197 (inactive) in assay [4], -0.039 in assay [9], 0.227 (inactive) in assay [10] and -1.26 in [11].

Turning to `C=CCC(OC(C)=O)[C@@H]1[C@@H](N(Cc2cc3ccccc3o2)C(=O)Cc2ccc(F)cc2)c2cc(OCCCO)ccc2N1C(=O)c1ccc(-c2ccccc2)cc1` (stereo partly specified), the z-score is 1.13 in [1]; -0.588 (inactive) in assay [2]; -0.518 (inactive) in assay [3]; -0.157 (inactive) in [5]; 1.17 (inactive) in [6]; 0.845 (inactive) in assay [7]. Moreover, the z-score in [8] was 0.673; in assay [12], -0.0101; in assay [13] it was -1.04 (inactive); in [14] it was 0.0934 (inactive); in assay [15], 0.192 (inactive). In addition, the composite z-score in [4] is -0.177 (inactive); in assay [9], -0.332; in assay [10], -0.618 (inactive); in [11] it was -0.666.

As to `C[C@H]1COC(=O)[C@@H]2CCCN2C(=O)[C@@H](C)COC(=O)[C@@H]2CCCN2C1=O`, the z-score is 0.678 in assay [1]; -0.978 (inactive) in assay [2]; 0.93 (inactive) in assay [3]; -0.691 (inactive) in [5]; 0.825 (inactive) in assay [6]; -0.0322 (inactive) in assay [7]. Besides, the z-score in [8] was 0.73; in assay [12] it was -0.12; in [13], -5.05 (inactive). Besides, the composite z-score in [4] was -0.0223 (inactive); in assay [9] it was -0.294; in assay [10], -0.0153 (inactive); in assay [11], 0.454.

In the case of `[N-]=[N+]=NCc1ccccc1C[C@]1(C(N)=O)N=C(c2ccc(OCCCO)cc2)O[C@H]1c1ccccc1CN=[N+]=[N-]`, the z-score in assay [1] is -0.668; in assay [2] it was -3.26 (inactive); in assay [3], -1.04 (inactive); in assay [5] it was -3.31 (inactive); in assay [6], 2.63 (inactive); in assay [7], 0.258 (inactive). Also, the z-score is -1.46 in [8]; -2.29 in assay [12]; 1.67 (inactive) in assay [13]; -0.442 (inactive) in assay [14]; -0.427 (inactive) in [15]. Besides, the composite z-score in [4] is -2.42 (inactive); in assay [9], 0.0685; in [10], 1.04 (inactive); in assay [11] it was -0.285.

In the case of `C[C@H]1NC(=O)[C@@H](C)NC(=O)[C@@]23C(=O)N[C@@H](Cc4ccccc4)C2[C@H](C)[C@@]2(C)O[C@H]2C3/C=C/C/C=C\CNC1=O` (stereo partly specified), the z-score in assay [1] is 0.0975; in [2], -0.811 (inactive); in [3], 1.02 (inactive); in assay [5], 0.776 (inactive); in [6] it was 2.33 (inactive); in [7], 1.58 (inactive). In addition, the z-score is 1.02 in assay [8]; -0.428 in assay [12]; -3.98 (inactive) in assay [13]; -0.318 (inactive) in [14]; 0.412 (inactive) in [15]. The composite z-score in assay [4] was 0.254 (inactive); in assay [9], -0.198; in assay [10] it was 0.378 (inactive); in assay [11], -0.166.

As for `CC(C)N1CC=CC23O[C@@H]4/C=C\CCCOC(=O)C4[C@H]2C(=O)N(CCCCCO)[C@@H]3C1=O` (stereo partly specified), the z-score is 0.46 in [1]; -1.08 (inactive) in assay [2]; 1.35 (inactive) in [3]; -0.354 (inactive) in [5]; 1.26 (inactive) in [6]; 1.29 (inactive) in assay [7]. The z-score in assay [8] was 1.13; in assay [12] it was -0.426; in assay [13], -4.61 (inactive); in assay [14], -0.261 (inactive); in assay [15], -0.128 (inactive). Also, the composite z-score is 0.623 (inactive) in [4], 0.973 in assay [9], -0.301 (inactive) in assay [10] and -1.95 in assay [11].

Take `O=C(NCc1ccccc1)[C@@]1(CCS(=O)(=O)c2ccccc2)COC(c2ccc(OCCCO)cc2)=N1`: the z-score is 0.929 in [1]; 0.0648 (inactive) in [2]; -0.12 (inactive) in assay [3]; 1.52 (inactive) in [5]; 2.95 (inactive) in assay [6]; 1.9 (inactive) in assay [7]. Further, the z-score in [8] was -0.0092; in assay [12], -2.26; in [13] it was -4.72 (inactive); in [14], -0.712 (inactive); in assay [15], -0.464 (inactive). In addition, the composite z-score in assay [4] was -0.297 (inactive); in assay [9], 0.272; in assay [10] it was 1.13 (inactive); in [11] it was 0.881.

Consider `COCCCNC(=O)[C@@]1(Sc2ccc(C)cc2)CC(=O)N(Cc2cc(C(F)(F)F)cc(C(F)(F)F)c2)[C@@H]1c1ccc(CO)cc1I`, for which the z-score in assay [1] is -0.125; in assay [2], -3.95 (inactive); in assay [3], -2.01 (inactive); in assay [5], -2.16 (inactive); in assay [6], 0.818 (inactive); in assay [7] it was 0.328 (inactive). The z-score in [8] is -1.2; in [12] it was -0.709; in [13], -1.21 (inactive); in assay [14] it was 0.007 (inactive); in assay [15], 0.283 (inactive). The composite z-score in [4] was -0.625 (inactive); in assay [9] it was 0.0425; in [10], -0.291 (inactive); in [11], -0.413.

As to `C=C(COC)/C(=C/C[C@@H](OC(=O)c1ccncc1)c1ccc(OCCO)cc1)c1cc(C(=O)OC)ccc1OC`, the z-score in assay [1] is 0.789; in assay [2], -2.19 (inactive); in [3], 1.36 (inactive); in assay [5], -2.6 (inactive); in [6] it was 2.65 (inactive); in [7], 1.79 (inactive). Moreover, the z-score was 1.16 in [8]; -2.98 in assay [12]; -4.62 (inactive) in assay [13]; -0.252 (inactive) in assay [14]; 0.535 (inactive) in assay [15]. The composite z-score is -1.32 (inactive) in [4], -0.103 in [9], 1.08 (inactive) in [10] and 0.749 in assay [11].

As to `CO[C@H]1COC(=O)CC=C[C@H](C)[C@@H](OC)COC(=O)CC=C[C@@H]1C`, the z-score in assay [1] was 1.4; in [2] it was -1.65 (inactive); in assay [3], 1.18 (inactive); in assay [5], -1.38 (inactive); in [6], 1.2 (inactive); in assay [7], 1.21 (inactive). Besides, the values for the z-score in [8], in [12] and in assay [13] were 0.749, 0.648 and -0.307 (inactive), respectively. Moreover, the composite z-score in [4] was 0.522 (inactive); in [9], -0.199; in [10], 0.878 (inactive); in [11], 0.695.
